Data: ChEMBL document CHEMBL4513216, “Probing the Open Global Health Chemical Diversity Library for Multistage-Active Starting Points for Next-Generation Antimalarials” (ACS Infect Dis, 2020)
In all, about 69,000 compounds went through this assay and about 8,600 (12%) showed an effect of 50% or more. The list comes from a sample in which strong results are over-represented; it also holds similar structures and randomly drawn compounds.

Tested on: Plasmodium berghei
Assay: Screen against P. berghei liver stage (PbLuc), transformed with Luciferase, at 10uM
Assay type: functional, HepG2
Conditions: tested at 10 uM

SMILES | INHIBITION [%]
CCSCCn1cc(-c2ncc[nH]2)nn1 | 59.1
CNc1nc(CNC(=O)Nc2ccccc2C(F)(F)F)cs1 | 19.4
O[C@@]1(c2ccccn2)CC[C@H]2CN(Cc3cccc(Cl)c3Cl)C[C@H]21 | 61.4
CCc1nc(C2CCCN2Cc2ccno2)no1 (configuration not stated) | 19.6
O=C(c1ccccn1)N1CCC2(CC1)COC(COCC1CC1)C2 (configuration not stated) | 23.5
CN(C)C(=O)N1CCN(c2ccc3ccc(C(=O)NC4CC4)cn23)CC1 | -14.7
Cc1ccccc1CN(C)C(=O)CN1CCCC(Cn2cncn2)C1 (configuration not stated) | -51.5
CC(C)n1nc(CN2CCCC2)c2c1CN(CC1CC1)CC2 | 58.3
O=C(c1ccc[nH]1)N1CCOCC12CCCC2 | 40.9
COC(=O)c1cccc(C(=O)N2CCCC(n3cncn3)C2)c1 (configuration not stated) | 15.5
CN1CCN(Cc2cn3c(n2)CN(Cc2ccccn2)CC3)CC1 | 24.9
Cc1nc(S(=O)(=O)N2CCC3(CCCCC3)C2)cn1C | -9.2
OCCN1CCN(Cc2coc(-c3ccc(Cl)cc3)n2)CC1 | 11.6
CCc1nc2n(n1)CC(NCc1nc3ccccc3nc1C)CC2 (configuration not stated) | 53.3
COCCN1CCN(Cc2ccc(OCc3nccn3C)cc2)CC1 | -3.7
CCc1nccn1CC(=O)N1CCN(C2CCc3ccccc3C2)CC1 (configuration not stated) | 57.9
Cc1ccc(CN2CCC3(CC(=O)N(c4cccc(F)c4)C3)C2)o1 (configuration not stated) | 12
CCOc1ccc(Cl)c(C(=O)N2CCN(C(=O)OC)CC2)n1 | -6.44
c1ccc(NCc2ccsc2)c(Cn2cncn2)c1 | 3.41
Cc1ccc(NC(=O)Nc2c(O)c3ccccc3oc2=O)cc1C | -43.7
COc1ccc(-n2ccc(C(=O)NCCN3CCCCC3)n2)cc1 | 40.2
COCc1nc(C(=O)NS(=O)(=O)c2ccc(F)c(F)c2)cs1 | 21.1
Cc1cc(C)c(CNC(=O)NC(C)c2ccc3c(c2)CCC3)c(=O)[nH]1 (configuration not stated) | 48.2
CN(C)C(=O)Cn1c(C2CC2)c(CN2CCOCC2)c2cccnc21 | -13.2
CC(Cn1cccn1)NCc1nc(-c2ccco2)no1 (configuration not stated) | 12.7
Cc1cc(N2Cc3cnn(CCO)c3C2)nc(-c2ccccc2)n1 | -81.1

SMILES | INHIBITION [%]
CN1CCN(c2ccccc2NC(=O)NCC[S+](C)[O-])CC1 (configuration not stated) | 39.3
CC(=O)N1CCC(Cc2nccnc2-c2ccnn2C)CC1 | 4.41
CC(C(=O)Nc1ccnn1C(C)C)N1CCN(Cc2ccccc2)CC1 (configuration not stated) | -8.07
CN(C)C(=O)N1CCN(Cc2cnn(C)c2)CC2(CNC(=O)C2)C1 (configuration not stated) | 17.6
O=C(CCc1ccc2c(c1)CCO2)Nc1nnn[nH]1 | 28.6
CN(Cc1noc(C2CC2)n1)C1CCN(CCS(C)(=O)=O)C1 (configuration not stated) | -24.2
O=C1CSCN1CC(=O)N1CCCC1c1nc2ccccc2s1 (configuration not stated) | 32.3
O=C1CC(c2cccs2)Cc2[nH]c(=O)c(C(=O)NC3CCCC3)cc21 (configuration not stated) | 59.5
O=C1NCC[C@]12CN(Cc1ccoc1)C[C@H]2c1ccccc1 | -38.1
COC(=O)c1cccc(C(=O)NCc2ccc3c(c2)CCCN3C)c1 | 34.7
Cc1ccc(C)c(Oc2cc(-n3nc(C)c(C#N)c3N)nc(C)n2)c1 | 55.6
CN(C(=O)CSc1ncc[nH]1)c1ccccc1 | 49.6
CCn1cc(CN2CCCN(C(=O)c3ccc(C)o3)CC2)cn1 | 31.3
CN(CCN1CCOCC1)C(=O)CCc1cccc(Cl)c1 | -3.16
Cc1ccc(F)c(S(=O)(=O)NCc2cccc(C(=O)N3CCCC3)c2)c1 | 17.5
CN1[C@H](Cn2cncn2)C[C@@H]2CN(Cc3ccsc3)CC[C@@H]21 | 54.8
Cc1nccn1C1CCCN(C(=O)c2cnn(C)c2C2CC2)C1 (configuration not stated) | -3.58
Cc1nc(C(C)C)sc1C(=O)NCC(C)(C)N1CCOCC1 | -20.1
Cc1n[nH]c(C)c1C1COCCN1C(=O)Cc1cccc(F)c1 (configuration not stated) | 16.8
CC(C)C(=O)N1CCc2onc(C(=O)NCCN(C)C)c2C1 | 39.4
CC(=O)NCC1CCN(C(=O)c2c[nH]c3cc(Cl)ccc23)CC1 | 35.3
Cc1cc(C(=O)N(CC(=O)O)CC(C)C)ccc1F | 40.9
Cn1nnnc1SCC1Cc2ccccc2O1 (configuration not stated) | 17.2
CCN(CC)C(=O)c1ccc(Cl)c(NC(=O)c2csnn2)c1 | 28.5
CCN(CC)c1ncc(S(=O)(=O)c2cccc(C)c2)c(N)n1 | 17.7
CC(C(=O)NN1CCOCC1)n1nc(C(F)(F)F)c(Cl)c1C1CC1 (configuration not stated) | 74.1

SMILES | INHIBITION [%]
CCOC(=O)COC1CCN(C(C)=O)CC(=O)N(C)c2ccccc21 (configuration not stated) | 22.2
CCS(=O)(=O)N1C[C@H]2CCC[C@@]2(COc2ccccn2)C1 | -23.7
O=C(c1ccco1)N1CCCC(c2cc(C(F)(F)F)n3ncnc3n2)C1 (configuration not stated) | 60.4
Cc1ccc2nc(C)cc(C(=O)N[C@H]3COC[C@@H]3N3CCOCC3)c2c1 | 66.5
Cc1c(C)n(CC(O)CN2CCC(C)CC2)c2c(Cl)cccc12 (configuration not stated) | 37.3
COCCC1(CO)CCCN(C(=O)c2cc(Cl)ccc2F)C1 (configuration not stated) | -2.43
CCn1ncc2c1CCCC2NCc1cccc2c1OCO2 (configuration not stated) | 33.8
CCNc1ccnc(CN2CCCC2C(=O)Nc2nccs2)c1 (configuration not stated) | 85.1
Cc1cnc(CC2COCCN(Cc3nccn3C)C2)cn1 (configuration not stated) | 44.1
COc1ccc(NC(C)c2nnnn2-c2ccccc2)cn1 (configuration not stated) | 18.3
COc1ncc(C2(O)CCN(Cc3ccccc3O)CC2)c(OC)n1 | 65.5
COc1ccccc1N1CCN(C(=O)CSCC2CC2)C(C)C1 (configuration not stated) | 51.2
Cc1[nH]ncc1CCCNC(=O)Nc1ccc(S(C)(=O)=O)nc1 | 22.6
CC(C)CN1CC[C@@H]2[C@@H]1CCN2C(=O)N1CCCC1 | 31.9
CCCC1CCCN(Cc2csc(-c3ncccn3)n2)CC1 (configuration not stated) | 91.7
CC(c1ccc(Cl)cc1)N1CCN(CCS(C)(=O)=O)CC1 (configuration not stated) | 48.5
C(=C\c1ccc(CN2CCCC2)cn1)/c1ccccc1 | 84.2
CC(C)CN1C(=O)C2(CCN(Cc3nccs3)C2)c2ccccc21 (configuration not stated) | 81.8
CN1CCN(Cc2cnc3n2CCN(C(=O)c2ccoc2)C3)CC1 | 59
CNC(=O)C1CN(c2ccc(F)cc2)CCN1 (configuration not stated) | 41.5
Cc1ccc(C(=O)Nc2ccccc2N2CCCC2)n1C | 21.2
O=C(NCCCn1nc2ccccn2c1=O)NCc1ccccc1 | -9.76
CN1CCN(CC2(O)CCN(C(=O)CCc3ccccc3F)C2)CC1 (configuration not stated) | 16.705
O=C(C1CCOCC1)N1C[C@@H]2[C@@H](C1)OCC(=O)N2Cc1ccncc1 | -46.5
CN(CCN1CCOCC1)S(=O)(=O)CC1CCCC1 | 38.7
COc1ncccc1CNC(=O)C1CC(=O)N(C)C1 (configuration not stated) | 10.6

SMILES | INHIBITION [%]
Cn1cc(CN2CCC(c3cc(COc4cccc(Cl)c4)[nH]n3)C2)cn1 (configuration not stated) | 21.955
CC(C)NC(=O)Nc1nc2c(s1)CN(C(=O)NCc1cccs1)CC2 | 46.4
Cc1nn(C)c(N(C)C)c1CNCCCNS(C)(=O)=O | -66.8
CC(Cn1cccn1)NCc1nc(-c2ccccc2Cl)no1 (configuration not stated) | 25.1
CCc1ccc(C(=O)O)cc1S(=O)(=O)N(C)c1cccc(C)c1 | 59.1
O=C(NC1CC1)c1ccccc1NCc1cn2cccnc2n1 | -17
CCC(=O)N1CCN(C(=O)CCn2cc(Cl)cn2)[C@H]2CS(=O)(=O)C[C@H]21 | 35.8
CCOC(=O)C1(Cc2cccc(OC)c2)CCN(Cc2ncc[nH]2)CC1 | 57.6
COC1C[C@@H]2CN(C(=O)c3cc4ccc(F)cc4[nH]3)C[C@@H]2C1 (some centres not stated) | -36.1
CC1CCN(C(=O)c2cccc(CN3CCOCC3)c2)CC1 | 8.41
CNCc1ccc([C@@H]2CN(C(C)=O)C[C@H]2C(N)=O)cc1 | -2.46
CCc1nnc2n1CCN(C(=O)c1ccc3c(c1)nnn3C)C2 | -8.66
O=S(=O)(Cc1cccc(F)c1)Nc1cc(Cl)ccn1 | 11.9
CC(=O)NCc1ccc(C(=O)N2CCCC2c2c(C)nn(C)c2C)o1 (configuration not stated) | -55.4
CNc1cc(C(=O)N(C)Cc2cc(-c3cccs3)n[nH]2)ccn1 | 47.6
O=C(CN1CCCC1COc1ccccc1)NCc1ccccn1 (configuration not stated) | 38.2
O=C(CCn1cncn1)NCC1CCS(=O)(=O)C1 (configuration not stated) | 84.2
CCN1CCN(C(=O)C(C)n2cc(Br)cn2)CC1 (configuration not stated) | 21.7
c1ccc(CN2CC[C@]3(C[C@@H](Oc4ccccn4)CO3)C2)nc1 | 31.3
O=C(c1ccc(N2CCCC2)nc1)N1CCCC(c2nccs2)C1 (configuration not stated) | 17.2
CCO[C@@H]1CN(Cc2scnc2C)[C@@H]2CCCO[C@@H]21 | -6.39
COCCNc1ccc(CC2CCCN(C3CCOCC3)C2)nn1 (configuration not stated) | 7.71
CC(C)c1nc(C2CCCN2CC(=O)Nc2cccnc2)no1 (configuration not stated) | -17.6
O=C(c1ccco1)N1CC[C@@H](N2CCOCC2)[C@@H]1Cc1ccncc1 | 24.1
